PubChem BioAssay AID652017 (The Scripps Research Institute Molecular Screening Center, 2013)
The whole screen tested about 370,000 compounds, of which about 3,800 (1%) were called active. No stated cut-off is given here; in the data, active means activation above about 7.8%; inactive means the rest. Many of the other results were omitted from the sample, so actives are more common in it than they were.

experiment: SMARCA2 (BRM) function activators, primary screen, cell-based, luminescence, high throughput (AID 652017); settings: MG213 cells, MMTV-luciferase reporter, dexamethasone, overnight; at 9.1 µM; hits give high values;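 further: 0% = vehicle wells and 100% = reference activator wells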

activation, active:
COc1ccc(-c2cc(-c3ccc(N)cc3)nc(N)c2C#N)cc1OC 8.11%
CCc1ccc(NC(=O)N2CCc3ccccc3C2)cc1 7.91%
CCOC(=O)c1sc2nc(CSc3ccccc3)[nH]c(=O)c2c1C 9.98%
N#Cc1ccccc1NC(=O)c1cccc(COc2ccc(Cl)cc2Cl)c1 9.56%
O=C(Nc1nnc(CCc2ccccc2)s1)C1CCCO1 (centres undefined) 8.46%
COc1ccc(C(CNC(=O)c2ccc(S(=O)(=O)Nc3ccccc3F)cc2)N(C)C)cc1 (centres undefined) 8.4%
CCC1CCC/C1=N\NC(=O)c1ccc(Cl)cc1 (centres undefined) 10.3%
Cc1cccc(-n2c(O)c(C=Nc3ccccc3N)c(=O)[nH]c2=O)c1 9.92%
Cc1nc(N=C(N)N)nc2c(C)cccc12 18.7%
Cc1cc(C)c2nc(NC(=O)C3CCCO3)sc2c1 (centres undefined) 7.96%
CC(C)(C)NC(=O)C(CCc1ccccc1)n1c(=O)c(-c2ccccc2)nc2ccccc21 (centres undefined) 17.1%
COc1ccc(N=C(C)c2sc3ccccc3c2O)cc1 11.4%
Cc1cc(=O)[nH]c(N/N=C/c2ccc3c(c2)OCCO3)n1 8.3%
Cc1c(C(=O)NCCCc2ccccc2)cccc1[N+](=O)[O-] 8.08%
Cc1ccc(NC(=O)c2cc3ccccc3o2)cc1 8.36%
c1ccc2cc3c(NCCN4CCOCC4)ccnc3cc2c1 15.8%
CCc1ccc(NC2Nc3cc(C)nn3S2)cc1 (centres undefined) 8.13%
CC(=O)c1sc(NC(=O)c2ccc(C)cc2)nc1C 9.69%
O=C(N[C@H]1CC[C@H](CC(=O)N2CCCCC2)O[C@@H]1CO)c1cccc(F)c1 8.81%

activation, inactive:
COc1ccc(OC)c2c(N)c(C#N)c(C(F)(F)C(F)(F)F)nc12 1.9%
COc1ccc(N(CC(=O)Nc2ccc(C)cc2C)S(=O)(=O)c2ccccc2[N+](=O)[O-])c(OC)c1 -0.94%
COC[C@@H]1CCCN1c1ccc2c(c1)O[C@H](C)CCN(C1CC1)S2(=O)=O -0.54%
Cc1ccc(/C=N/NC(=O)COc2ccccc2-c2ccccc2)cc1 -0.77%
C#CCN([C@H](C(=O)OC)C(C)CC)S(=O)(=O)c1ccccc1Br (some centres undefined) -1.68%
COc1ccc(CCNC(=O)CN(c2ccccc2)S(C)(=O)=O)cc1 -1.26%
O=C(Nc1ccccc1)N1CCN(Cc2nc3ccccc3c(=O)[nH]2)CC1 -4.04%
O=C(CSc1nc2ccccc2s1)NN=Cc1ccc(O)cc1O -6.37%
O=C(NCCS(=O)(=O)NCc1ccc(Cl)cc1)c1ccccc1 -0.89%
Cc1nn(Cc2ccc(Cl)c(Cl)c2)c(C)c1NC(=O)c1cc(C2CC2)on1 -4.98%
COC(=O)C[C@@H]1CC[C@@H]2[C@@H](COc3ccc(NC(=O)Nc4ccc(F)c(F)c4)cc3C(=O)N2C)O1 -2.75%
COC(=O)[C@]12C[C@H](CC(=O)NCCc3ccccc3OC)C(=O)N(Cc3ccco3)C1=C[C@H](C(C)C)O[C@@H]2C1CC1 -4.32%
O=C(CN1CCC(NC(=O)NCc2ccccc2)CC1)Nc1ccc2c(c1)OCCO2 0.31%
O=C(CSc1nnc(COc2ccccc2)n1Cc1ccco1)c1ccc2ccccc2c1 -6.31%
c1ccc(Cc2nn3c(Cn4cnc5ccccc54)nnc3s2)cc1 -3.67%
O=C(CSc1nc2sc3c(c2c(=O)n1-c1ccccc1)CCCC3)NN=Cc1ccc(OCc2ccccc2)cc1 -2.96%
COC(=O)Cc1c(C)c2ccc(OCC(=O)NCc3ccc4c(c3)OCO4)cc2oc1=O 2.31%
CCc1cc2c(=O)c(-c3nc4ccccc4n3C)c(CCCC(=O)O)oc2cc1OC(=O)C(C)(C)C -2.32%
Cc1ccc(-c2c[n+](=O)c3c(n2[O-])CCC3)cc1 -3.37%
O=C(NCc1ccc(Cl)cc1)C1CCCN(c2nc3ccccc3o2)C1 (centres undefined) -7.39%
CCOC(=O)CSc1nc(C)cc2c1C(=O)OC2 -2.43%
O=C(C1CCN(S(=O)(=O)c2ccccc2)CC1)N1CCN(C2CCCCC2)CC1 -4.09%
Cc1cc(C)n2nc(C(=O)NC(C)(C)C)nc2n1 1.51%
CC1=CC(=O)C=CC1(C)C(Cl)(Cl)Cl (centres undefined) -0.07%
Cc1ccc(-n2c(SCC(=O)Nc3cccc4ccccc34)nnc2-c2ccccn2)cc1 -2.65%
Cc1nc(N)sc1N=Nc1c(C)n(C)n(-c2ccccc2)c1=O -4.59%
Cn1nccc1/C=N\NC(=O)c1ccc(Cl)cc1 -0.88%
COc1ccc(Cn2cccc(NC(=O)Nc3ccc(C#N)cc3)c2=O)cc1 -4.78%
CCC(C)Sc1nc(C)nc2c1c(=O)n(C)c(=O)n2C (centres undefined) -1.47%
CC(=O)N1CCc2cc(S(=O)(=O)NCCC(=O)N3CCCC3)ccc21 -4.7%
COc1cccc(CNC(=O)[C@H]2CCCN2C(=O)[C@H]2CCCN2C(=O)C2CCCCC2)c1 -3.87%
CC(C)CC(=O)N/C(N)=N/c1nc2ccccc2s1 5.04%
O=C(c1cc(C2CCCCN2S(=O)(=O)c2ccccc2)on1)N1CCOCC1 (centres undefined) -0.23%
CC(C)CNc1cccc2c1S(=O)(=O)N(Cc1cn(Cc3ccccc3C(F)(F)F)nn1)Cc1ccccc1O2 -2.65%
COc1cc(OC)cc(-c2cc3ccc(F)cc3cn2)c1 7.74%
O=S1(=O)c2ccc(N3CCN(Cc4ccccc4F)CC3)cc2Oc2ccccc2CN1Cc1cn(Cc2ccc(Cl)cc2)nn1 4.05%
O=C(CSc1nc2ccccc2n1Cc1ccccc1)NNC(=S)Nc1ccccc1 4.3%
COc1ccc(-c2cc(C(F)(F)F)nc(S(C)(=O)=O)n2)cc1OC -11.1%
O=C(Nc1ccc2sc3ccccc3c(=O)c2c1)c1ccccc1Cl 5.49%
COC(=O)C1CN(CC(C)C)CCS(=O)(=O)N1Cc1ccc(F)cc1 (centres undefined) 1.2%
COc1ccc(OC)c(NC(=O)c2cccc(S(=O)(=O)N3CCN(C(C)=O)CC3)c2)c1 -1.12%
O=C(CSc1nnc(-c2ccccn2)n1-c1ccccc1)Nc1ccc2cn[nH]c2c1 0.38%
CCOC(=O)[C@]12CCCCC/C=C\1N(Cc1ccc(OC)cc1)C(=O)[C@H]2CC(=O)N1CCOCC1 -3.81%
CCOC(=O)c1sc2nc(C)nc(SCC(N)=O)c2c1C -1.05%
Cc1sc2nc(SCC(=O)c3ccc(O)c(O)c3)n(Cc3ccco3)c(=O)c2c1C -5.31%
NC1=NN(c2cccc(C(=O)O)c2)C(=O)C1 -1.73%
CC1Cc2ccccc2N1C(=O)CSc1nc2ccccc2o1 (centres undefined) 1.43%
O=C(c1ccccc1)c1ccc(-c2ccccc2C(=O)NC2CCCCN(Cc3ccc(Cl)cc3)C2=O)cc1 (centres undefined) -0.95%
O=C(CSc1nc2ccccc2s1)N=Nc1c(O)[nH]c2ccccc12 -2.44%
CCCC[C@H](C(=O)N(CC)c1ccccc1)[C@@H](O)c1ccc2ccccc2c1 -2.79%
Cc1ccc(NC(=O)C(=O)NCc2ccc(/C=N/NC(=O)c3c(C)nc4cc(C)ccn34)o2)cc1 -0.59%
CC(=O)Nc1ccc(S(=O)(=O)NCC2CCC(C(=O)NCCc3ccccc3)CC2)cc1 (centres undefined) -3.64%
COc1ccc2c(C(C)c3ccc(N)cc3)cn(C)c2c1 (centres undefined) -3.82%
O=C(Nc1ccc(OC(F)(F)F)cc1)c1ccc2c(c1)no[n+]2[O-] -7.81%
Cc1cccc(C(=O)N2CCN(S(=O)(=O)N3CCCCC3)CC2)c1 3.31%
Cc1nc2cc(S(=O)(=O)C(F)(F)F)ccc2s1 5.28%
O=S(=O)(c1ccc(F)cc1)n1ccc(-c2cnc(-c3ccccc3)s2)n1 0.36%
O=C(CSc1nnc(-c2ccccc2)n1Cc1ccco1)Nc1ccccc1-c1ccccc1 -7.03%
C/C(Cn1nnc2ccccc21)=N\OC(=O)c1cc(F)c(F)cc1Cl -0.31%
COc1ccc(-n2c(SC)nc(O)cc2=O)cc1 -1.4%
O=S1(=O)c2ccc(Br)cc2OC[C@@H](Cc2ccccc2)N1Cc1cn(Cc2ccco2)nn1 -0.61%
COC(=O)[C@H](CCSC)NC(=O)Nc1ccc(OC)cc1 0.38%
C[C@@H]1CN([C@H](C)CO)C(=O)CCCn2cc(nn2)CO[C@H]1CN(C)S(=O)(=O)c1ccc(Oc2ccccc2)nc1 -2.13%
CC(C)Cc1nnc(NC(=O)CCC(=O)Nc2ccc3cn[nH]c3c2)s1 -4%
Cn1cccc1C(=O)Nc1nccs1 1.12%
Cc1ccc(NC(=O)Nc2cc(C)nn2-c2ccccc2)cc1 -3.87%
CN(C(N)=NC(=O)/C=C/c1ccccc1)C(C#Cc1ccccc1)Cc1ccccc1 (centres undefined) -4.38%
COC(=O)C1=C(C)N(Cc2ccccc2C(F)(F)F)C(=NCC2CC2)NC1c1cccc(Cl)c1 (centres undefined) -1.87%
Cc1ccc(-n2c(SCC(=O)Nc3ccc(S(=O)(=O)Nc4nccs4)cc3)nnc2-c2ccncc2)cc1 -0.03%
Clc1ccc(-n2c(COc3ccccc3)nnc2SCc2nc3ccccc3[nH]2)cc1 -4.61%
O=C(O)c1ccc(NC(=O)c2ccc(COc3ccc(Cl)cc3)o2)cc1 -1.89%
COC(=O)[C@H](C(C)C)N(CCCc1cn(Cc2ccccc2)nn1)S(=O)(=O)c1ccc(F)cc1Br -0.98%
Cc1ccccc1NC(=O)Cn1nnc(-c2ccccc2F)n1 1.3%
COC(=O)[C@@]12CCCCC3=C1N(CCC3)C(=O)[C@H]2CC(=O)NCc1cccc2ccccc12 -2.69%
Cc1c[nH]c2cccc(-c3ccc(Cl)cc3)c12 -2.85%
Cc1cccc(-n2nc3c(c2NC(=O)c2cc4ccccc4o2)CS(=O)(=O)C3)c1 -1.69%
C[C@H](C(=O)N(C)c1ccccc1)[C@@H](O)c1ccc(Cl)cc1 -0.55%
COc1ccc(S(=O)(=O)N(C)C)cc1NC(=O)CSc1ncccn1 1.65%
O=S(=O)(c1ccccc1)N1CCC(c2nc3ccccc3o2)CC1 -4.23%
Cc1cc(C)n(C(=O)CCNC(=O)c2ccccc2Cl)n1 0.01%
